Test results reported in PubChem BioAssay AID1457 (National Center for Advancing Translational Sciences (NCATS), 2008).
Out of some 210,000 compounds screened, about 730 (0.35%) were called active. Another 1% or so got no clear call; they are omitted. The full list was thinned out, with actives kept by preference. Values without a mark were called inactive. Calls come from the whole dose curve; as a rule, active = well fitted inhibition curve with a large enough effect; inconclusive = small, poorly fitted or top-dose-only effect; inactive = no such curve, though single readings can be large or run the other way.

Test: qHTS Assay for Identifying the Cell-Membrane Permeable IMPase Inhibitors: Potentiation with Lithium;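 note: IP1 builds up when IMPase is blocked and the TR-FRET signal falls; nearly all actives have a fitted effect of over 50% in size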;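 for activity, negative = IMPase inhibition: plate controls were basal vehicle for no effect and high inhibitor control for full effect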
Conditions: CHO-M1 cells, IP1 TR-FRET (IP-One), carbachol + lithium; series mostly up to 59.4 µM; activity, negative = IMPase inhibition: at the top concentration
From the text: NIH Chemical Genomics Center [NCGC]
NIH Molecular Libraries Probe Production centers Network [MLPCN]
Assay Submitter (PI): Wei Zheng
Lithium has been widely used for the treatment of bipolar disorder. But lithium has a narrow therapeutic index and it can cause side effects such as thirst, weight gain, tremor, polyuria and memory problems. Although the mechanism for lithium action in treatment of bipolar disorder is still not fully understood, inhibition of inositol monophosphatase (IMPase) and the subsequent depletion of the inositol pool in living cells have been implicated as the primary therapeutic benefit of lithium therapy. Therefore, a selective IMPase inhibitor with reduced side effects might be a good drug candidate to replace lithium for the treatment of bipolar disorder. Several IMPase inhibitors have been discovered previously. However, they are not suitable for therapeutic use because of their poor cell membrane penetrability or oral bioavailability; the development of new cell-permeable IMPase inhibitors is needed.
IMPase catalyzes the hydrolysis of inositol-1-phosphate (IP1) to release free inositol. Binding of an agonist to a Gq coupled GPCR results in the activation of PLC, which hydrolyzes the PIP2 to form inositol-1,4,5-trisphosphate (IP3) and diacyl glycerol (DAG). While DAG activates protein kinase C (PKC), IP3 triggers the elevation of intracellular free Ca2+. The IP3 is very rapidly inactivated by hydrolysis to IP2, IP1 and then inositol by a series of enzymes including IMPase. Free inositols are used for synthesis of PI and thus start another inositol cycle.
To identify new cell-permeable IMPase inhibitors, we developed a cell-based IMPase assay in which the cytosolic IP1 is measured by a time-resolved fluorescence resonance energy transfer (TR-FRET) assay. In this assay, an IP1 specific antibody is used to detect the labeled IP1 tracer. When the cell lysate contains the elevated IP1 due to the inhibition of IMPase, the TR-FRET between the labeled antibody and IP1 tracer is disrupted resulting in a reduction in the total signal. Since the TR-FRET is used, this cell-based assay is a homogenous assay without cell wash and medium change that is suitable for assay miniaturization and HTS. In this particular assay, a small amount of lithium is added to potentiate the response of weak activators.
NCGC Assay Protocol Summary:
A Chinese hamster ovary (CHO) cell line stably expressing the M1 receptor (CHO-M1) was obtained from ATCC and maintained in F-12 Kaighn's media (Invitrogen, Carlsbad, CA) supplemented with 10 % FBS, 100 units/ml penicillin, 100 ug/ml streptomycin and 250 ug/ml geneticin at 37C, 5% CO2 in a humidified atmosphere. Before the assay, aliquots of cells were frozen and stored at -135C. The assay was performed in 1536-well format. Data are reported for both the ratio of the two emission wavelengths, and also for the component 'donor' channel, Em2=620. […] AC50 values were determined from concentration-response data modeled with the standard Hill equation.
(1) Frozen CHO-M1 cells were thaw, washed once with fresh media and resuspended in F12K media containing 10% FBS, 100 units/ml penicillin and 100 ug/ml streptomycin. Cells were plated at 4ul/well (2000 cells) in white, tissue culture treated 1536-well plates, and then cultured at 37C, 5 % CO2 for 16 to 30 hours.
(2) Add 23 nl/well of compound in DMSO solution. The final titration for each compound was between 0.6 nM and 46 uM.
(4) Incubation at 37C, 5 % CO2 for 30 min.
(5) Add 1 ul/well of d2-conjugated IP1 (d2-IP1) and 1 ul/well of Eu+ cryptate conjugated anti-IP1 antibody (Eu+-Ab) prepared in the cell lysis buffer, both from the IP-One kit (Cisbio, MA).
(6) Incubate at room temperature for 10 minutes.
(7) Detect the assay plate (Ex = 320, Em1 =665 and Em2 620) in a ViewLux plate reader.
Potency is the fitted concentration of half-maximal effect.

With `CCOC(=O)c1c(C)[nH]c(=S)c(C#N)c1-c1ccccc1` the Potency was 12.6 µM (active).
In the case of `COC(=O)c1sc2[nH]c(=S)n(N)c(=O)c2c1C`, the Potency is reported as 10 µM (active).
With `Cc1nnc(NC(=O)CSc2nc(C3CCCCC3)nc3ccccc23)s1` the Potency was 6.31 µM (active).
In the case of `COC(=O)c1c(-c2cccs2)csc1NC(=O)CSc1ncnc2sc(C)c(C)c12`, the Potency is reported as 28.2 µM (active).
With `CN(c1nc2ccccc2n2c(-c3ccco3)nnc12)S(=O)(=O)c1ccccc1` the Potency was 7.94 µM (active).
With `COc1ccc(-c2nc3cnc(Oc4ccccc4)nc3n(Cc3cccs3)c2=O)cc1` the Potency was 8.91 µM (active).
In the case of `COc1ccc(-c2nc3cnc(OC)nc3n(Cc3ccc(F)cc3)c2=O)cc1`, the Potency is reported as 5.62 µM (active).
With `O=C(NCc1cccs1)c1cc(-c2ccccn2)nc2ccc(Br)cc12` the Potency was 6.31 µM (active).
For `O=C(Nc1ccncc1)c1cc(-c2ccccn2)nc2ccc(Br)cc12`, the Potency was 2.82 µM (active).

Point of comparison: `CCOC(=O)Cn1c(N)c(C(=O)OC)sc1=S`, “activity, negative = IMPase inhibition” value -4.7% [at 38.3 µM]. Against it:
- CCOC(=O)c1c(C)nc(-c2ccccc2)nc1NC(=O)C(C)C — higher, 2.09% [at 38.3 µM]
- COC(=O)c1sc(=S)n(-c2ccccc2)c1N — higher, 25.7% [at 38.3 µM]
- O=C(CSc1nc(C2CC2)nc2ccccc12)Nc1ccc2c(c1)OCCO2 — higher, 18.1% [at 38.3 µM]
- COC(=O)CSc1nc(C2CC2)nc2ccccc12 — higher, 3.22% [at 38.3 µM]
- CCOC(=O)c1c(NC(=O)CSc2nnc(Cc3csc(N)n3)n2C)sc(C)c1C — higher, 36% [at 38.3 µM]
- CCOC(=O)c1c(-c2ccc(C)cc2C)csc1NC(=O)CSc1nnnn1C — higher, 9.77% [at 38.3 µM]
- Cn1c(-c2ccco2)nc2cc3ccccc3cc21 — lower, -7.17% [at 38.3 µM]
- Cc1cc(NCc2ccco2)n2c(nc3ccccc32)c1C#N — higher, 20.5% [at 38.3 µM]

Point of comparison: `NNc1nnc(NN)c2ccccc12`, “activity, negative = IMPase inhibition” value 11.6%. Against it:
- CCOC(=O)c1c(C)[nH]c2c1-c1ccccc1C(=O)C2=O — higher, 12.6%
- Brc1ccc(C2=NCCC(c3ccccc3)O2)cc1 (stereo unspecified) — lower, 4.94%
- CC[C@H](C)[C@@H](NC(=O)O[C@@H]1C(=O)c2cc(OC)ccc2O[C@H]1c1cccc(OC)c1)C(=O)OC — higher, 18.9%
- COc1cc(OC)c2c(-c3cccc(-c4cccc(N)c4)c3)cc(=O)oc2c1 — higher, 16.6%
- CCOC(=O)C1=NO[C@@]2(C=C(Br)C(=O)[C@H]3O[C@H]32)C1 — higher, 15.8%
- CC1=C(/C=C/C(C)=C/C=C/C(C)=C/C=C/C=C(C)/C=C/C=C(C)/C=C/C(=O)[C@]2(C)C[C@@H](O)CC2(C)C)C(C)(C)C[C@H](O)C1 — lower, -2.06%
- COC/C=C/C1=CC2=CC(=O)C(C)(OC(=O)CCC(=O)OC)C(=O)C2=CO1 (stereo unspecified) — lower, 0.633%
- COc1cccc([C@@H]2Oc3ccc(Br)cc3C(=O)[C@H]2OC(=O)NCCc2ccc(OC)c(OC)c2)c1 — lower, 10.1%
- NC(=O)c1sc(-c2ccsc2)cc1N — lower, -15.1%
- COC(=O)C1=C(C(=O)OC)[C@@H]2N(C)c3ccccc3[C@@]23C[C@@H](C(=O)OC)N(S(=O)(=O)c2ccc(Br)cc2)C3=N1 — lower, 2.46%
- CC(N)(C(=O)O)c1ccc(-c2nn[nH]n2)cc1 (stereo unspecified) — lower, -8.09%
- CCN1C(=O)N[C@@H](c2ccccc2)C(C(=O)OC)=C1C — lower, -7.94%
- Cc1ccc(NC(=O)O[C@@H]2C(=O)c3cc(Br)ccc3O[C@H]2c2ccc3c(c2)OCO3)cc1Br — lower, 9.18%
- C=C1O[C@@](CO)(n2cnc3c(N)ncnc32)[C@H](O)[C@@H]1O — lower, -2.98%
- Cc1ccccc1-c1ccc(C(=O)O)s1 — lower, -28.1%
- O=C(NCc1ccco1)O[C@@H]1C(=O)c2cc(Br)ccc2O[C@H]1c1ccc2c(c1)OCO2 — lower, 7.71%
- O=C(O)C[C@@H]1NC(=O)[C@H](Cc2ccccc2)NC1=O — lower, -10.9%
- CCCCCCCC[C@@H](O)/C=C/C=C/C=C\[C@@H](O)CCCC(=O)O — lower, 6.73%
- COc1ccc2c(c1)O[C@@H](c1ccc3c(c1)OCO3)[C@H](OC(=O)NCCc1ccc(OC)c(OC)c1)C2=O — lower, -14.2%
- C/C=C(\C)C(=O)OC1C(OC(=O)C2(C)OC2C)c2cc3ccc(=O)oc3cc2OC1(C)C (stereo unspecified) — lower, 4.87%
- COC1(C2=NCCN2)COc2ccccc2O1 (stereo unspecified) — lower, 5.3%
- C[C@H]1Cc2c(COc3ccccc3)nc3c(c2CO1)CN(C(=O)NCc1ccco1)CC3 — lower, -2.19%
- C/C=C(\C)C(=O)O[C@H]1CC(C)=C2C(=O)C=C(C)C2[C@@H]2OC(=O)[C@@](C)(OC(=O)C=C(C)C)C21 (stereo partly specified) — lower, -1.2%
- CCCCC/C=C\C/C=C\C/C=C\CCCCCCC(N)=O — lower, 7.82%
- COc1cccc(Cn2c(=O)c(C)nc3cnc(Oc4ccccc4)nc32)c1 — higher, 18.7%
- COc1cccc(Cn2c(=O)c(-c3cc(F)cc(F)c3)nc3cnc(OC)nc32)c1 — lower, 0.937%
- COc1ccc(-c2nc3cnc(N(C)C)nc3n(Cc3cccs3)c2=O)cc1 — lower, 1.78%
- COc1cccc(Cn2c(=O)c(-c3ccccc3)nc3cnc(OC)nc32)c1 — higher, 24.5%
- COc1ccc(-c2c(C)cc3oc(=O)cc(-c4ccccc4)c3c2C)cc1C=O — lower, 2.81%
- CC(C)[C@@H]1NC(=O)[C@H](Cc2ccccc2)NC(=O)[C@@H](CC(=O)O)NC(=O)CNC(=O)[C@H](CCCNC(=N)N)NC1=O — lower, 7.05%
- Cc1cc2oc(=O)cc(-c3ccccc3)c2c(C)c1/C=C/c1ccc(F)cc1 — lower, -7.25%
- Cc1ccc(-c2cccc([C@H]3[C@@H]4C=CC[C@@H](C)[C@@H]4C(=O)N3Cc3ccccc3)c2)cc1 — lower, 10%
- CC(=O)/C(C)=N/O — lower, -3.22%
- Cc1ccc2nc(-c3ccncc3)cc(C(=O)Nc3ccc(OC(F)F)cc3)c2c1 — higher, 16.8%
- Cc1ccc(-c2cc(C(=O)NCc3cn(C)nc3C)c3cc(Br)ccc3n2)cc1 — lower, -14.7%
- Cc1ccc2nc(-c3ccccn3)cc(C(=O)Nc3ccc4c(c3)OCO4)c2c1 — lower, 4.54%
- O=C(NCc1ccccn1)c1cc(Br)ccc1Cl — lower, 5.27%
- S=C(NCCCc1cnc[nH]1)NCCCN(Cc1ccc(Cl)c(Cl)c1)c1ccc(Br)cn1 — lower, 2.14%
- C=CC(C1=CC(=O)C=CC1=O)c1ccc(O)cc1 (stereo unspecified) — higher, 38.9%
- COc1cccc([C@@H]2Oc3ccc(Br)cc3C(=O)[C@H]2OC(=O)NCc2ccc3c(c2)OCO3)c1 — lower, 9.58%
- CC(=O)[C@H](C(c1ccccc1)N1CCOCC1)N1CCOCC1 (stereo partly specified) — lower, -10.4%
- COC(=O)C1=C(C(=O)OC)[C@@H]2N(Cc3ccccc3)c3ccccc3[C@@]23C[C@@H](C(=O)OC)N(S(=O)(=O)c2ccc(C(F)(F)F)cc2)C3=N1 — lower, 9.75%
